# Measured values: PubChem BioAssay AID504329 (Southern Research Specialized Biocontainment Screening …, 2011)
# In all, about 340,000 compounds went through this assay and about 1,000 (0.29%) were called active. The list is a sample of the results. Potency and affinity values are given separately. Unmarked numbers belong to inactive results. Cut-off read from the data, not from the text of the source: inconclusive = inhibition above about 27% without an active follow-up result; inactive = below that.
# Test: NS1A inhibition, H1N1 influenza, cell based functional assay (AID 504329)
# Conditions: percent inhibition, at 12.5 µM, hits give high values
row,Compound,inhibition
1,Cc1ccc(N(CC(=O)NCc2ccccn2)S(=O)(=O)c2ccccc2)cc1Cl,-3.75%
2,Cc1ccc(NC(=O)CCN2C(=O)CSC2=O)cc1,-13.2%
3,CCCCN1C(=O)/C(=C2/Sc3ccc(OC)cc3N2CC)SC1=S,-6.84%
4,COc1cc2c3c(c1)-c1c(sn(-c4cc(OC)ccc4OC)c1=S)C(C)(C)N3C(=O)C2=O,7.42%
5,COc1ccc2c(c1)-c1c(sn(-c3ccccc3)c1=S)C(C)(C)N2,0.13%
6,COc1ccc(N2CCN(C(=O)c3ccc(Cl)c(S(=O)(=O)N4CCOCC4)c3)CC2)cc1,-0.24%
7,CN(C)c1c(-c2ccccc2)cc(-c2ccccc2)[nH]c1=O,-13.7%
8,O=C1/C(=C/c2ccc([N+](=O)[O-])cc2)C=C(c2ccccc2)N1c1ccccc1,16.3%
9,O=C(O)c1cccc(N2C(=O)/C(=C/c3ccc([N+](=O)[O-])cc3)C=C2c2ccccc2)c1,15.9%
10,CSCCC(NC(=O)c1ccccc1)C(=O)N1CCN(C(=O)c2ccccc2)CC1 (centres undefined),-5.85%
11,C[C@H](CO)N1C[C@H](C)[C@@H](CN(C)S(=O)(=O)c2ccc(F)cc2)Oc2c(NS(=O)(=O)c3ccccc3)cccc2C1=O,-4.12%
12,Cc1oc(-c2cccc(Cl)c2)nc1CN1CCC(C(=O)NCc2cccnc2)CC1,9.09%
13,COc1ccccc1NC(=O)CN1CCN(CC(=O)Nc2ccc(F)cc2)CC1,1.85%
14,CCOc1ccc(NC(=O)CN2CCN(CC(=O)Nc3ccccc3OC)CC2)cc1,-5.69%
15,CCOC(=O)c1c(NC(=O)CN2CCN(C(=O)c3ccco3)CC2)sc(C)c1C,-5.18%
16,CC/C(=C/c1sc2ccccc2[n+]1CC)SC,-0.17%
17,CC[n+]1c(/C=C(\C)SC)sc2ccccc21,3.81%
18,CC[n+]1c(/C=C(/C)SC)sc2ccccc21,-2.81%
19,CC[n+]1c(/C=C(\C)OC)sc2ccccc21,-2.73%
20,CC[n+]1c(/C=C/Nc2ccccc2)sc2ccccc21,11.6%
21,CCN1/C(=C\C=C(C(C)=O)C(C)=O)Sc2ccccc21,3.69%
22,Cc1nn(C(C)C(=O)NNC(=S)Nc2ccc(F)cc2)c(C)c1[N+](=O)[O-] (centres undefined),6.47%
23,Cc1c(O)ccc(C(=O)CN2CCN(c3ccccc3F)CC2)c1O,-1.8%
24,CC(C)(C)c1ccc(C(=O)NCCCNC(=O)c2cccnc2)cc1,-2.72%

row,Compound,inhibition
1,CCN(CC)C(=O)c1sc2nc(-c3ccccn3)[nH]c(=O)c2c1C,-6.6%
2,Cc1sc2nc(-c3ccccn3)[nH]c(=O)c2c1-c1ccccc1,-4.3%
3,Cc1cc(C)c(S(=O)(=O)N2CCCC(C(=O)N3CCOCC3)C2)c(C)c1 (centres undefined),-9.55%
4,Fc1ccccc1NC(=S)N1CCOCC1,16.1%
5,COC(=O)c1sc(S(=O)(=O)Nc2ccc(C)cc2)c(C(=O)OC)c1C,12.7%
6,CCN(/C(N)=N/c1nc(C)cc(C)n1)c1ccccc1,-6.77%
7,CC12CCC(C(=O)N(CSC(=S)N/N=C\c3ccccc3Cl)C1=O)C2(C)C (centres undefined),-1.31%
8,CC12CCC(C(=O)N(CSC(=S)N/N=C\c3ccccc3)C1=O)C2(C)C (centres undefined),6.84%
9,CCC(C(=O)NC1CCCC1)n1c(SCc2cccc(C)c2)nc2ccncc21 (centres undefined),-51.9%
10,O=[N+]([O-])c1c(NCCCO)cc(N2CCCCCC2)c2nonc12,21.6%
11,COc1ccc(-c2nc(C#N)c(N3CC(C)OC(C)C3)o2)cc1OC (centres undefined),2.35%
12,COc1ccc(NS(=O)(=O)c2ccc(C(=O)N3CCN(c4ccc(F)cc4)CC3)cc2)cc1,1.18%
13,CC(CC(F)(F)F)N1CCC(n2nccc2NC(=O)CCCc2ccccc2)CC1 (centres undefined),-11%
14,Oc1ccc(/C=N/Nc2ccc(Cl)nn2)cc1O,4.82%
15,Oc1c(Br)cc(Br)cc1/C=N/Nc1ccc(Cl)nn1,4.26%
16,Fc1ccccc1/C=N/Nc1ccc(Cl)nn1,-6.11%
17,Cc1ccccc1/C=N/Nc1ccc(Cl)nn1,3.61%
18,CCCCC(=O)Nc1cccc(C(=O)N/N=C/c2ccc(OC)cc2OC)c1,1.12%
19,CC(C)OC(=O)c1cn(-c2ccccc2)nc1-c1ccc2c(c1)OCCO2,-6.27%
20,CCN(C[C@H]1N[C@@](C)(C(=O)OC)[C@H]2C(=O)N(Cc3ccccc3)C(=O)[C@@H]12)C(=O)c1ccc(F)cc1,-26.8%
21,O=C(CN1CCN(C(C(=O)Nc2ccc(Cl)cc2C(F)(F)F)c2ccccc2)CC1)NC1CC1 (centres undefined),3.63%
22,CC(=O)c1ccc(NC(=O)C(C)Nc2ccc(Cl)cc2)cc1 (centres undefined),-4.25%
23,COC(=O)C(=CC(=CN(C)C)C=C(C(=O)OC)C(=O)OC)C(=O)OC,-13.2%
24,CC(C)Cn1c(NCCO)nc2ccccc21,-6.72%

row,Compound,inhibition
1,O=C(COC(=O)c1ccccn1)Nc1cccc2ccccc12,-2.54%
2,O=c1[nH]c(-c2ccccn2)cc2ccccc12,-3.67%
3,CN(C)CCCNCC(=O)Nc1ccccc1N1CCOCC1,5.38%
4,O=C(COc1ccc2ccccc2c1)N1CCN(C(=O)c2ccco2)CC1,-12.2%
5,CN(C=[N+](C)C)c1cccc2c1C(=O)c1ccccc1C2=O,3.5%
6,CC(=O)NC1=C(Nc2ccc(N(C)C)cc2)C(=O)c2ccccc2C1=O,12.5%
7,CN(C)S(=O)(=O)c1cccc2c1C(=O)c1ccccc1C2=O,4.55%
8,O=C1c2ccccc2C(=O)c2c1cccc2N(CCO)CCO,4.16%
9,CCN(CC)CC(=O)Nc1cccc2c1C(=O)c1ccccc1C2=O,11%
10,CNc1c(C(=O)O)ccc2c1C(=O)c1ccccc1C2=O,13.4%
11,CC(C)C[C@H]1COCCS(=O)(=O)N1Cc1cccc(F)c1,-14.6%
12,Cc1ccc(NC(=O)CC2S/C(=N/c3nccs3)N(C)C2=O)c(C)c1 (centres undefined),2.84%
13,CCCCNC(=O)NNC(=O)c1ccoc1C,0.18%
14,Cc1cc2oc(=O)cc(COC(=O)Cn3cnnn3)c2cc1C(C)C,-1.41%
15,Cc1nc(SCC(=O)Nc2c(C)n(C)n(-c3ccccc3)c2=O)c2cnn(-c3ccccc3)c2n1,-4.59%
16,CCNc1nc(NCC)nc(N(C)n2cnnc2)n1,-22%
17,CC(C)Nc1nc(NC(C)C)nc(N(C)N)n1,14.6%
18,COc1ccccc1C(=O)NNS(=O)(=O)c1ccc(F)cc1,-5.08%
19,CCc1ccc(NS(=O)(=O)c2c(C(=O)N3CCOCC3)c(C)n(C)c2C)cc1,0.85%
20,CCOC(=O)C(C)Oc1ccccc1C1NC(=O)NC(C)=C1C(=O)Nc1ccc(C)c(C)c1 (centres undefined),-6.31%
21,[O-][n+]1c2c(nn1-c1ccccc1)/C(=N/O)CCC2,-6.08%
22,CCOC(=O)Cc1nnc(NC(=O)COc2ccc(F)cc2)s1,6.17%
23,O=C(Nc1nc(-c2ccco2)c(-c2ccco2)s1)c1c(F)cccc1Cl,-14.8%
24,CC1=CC(=NNS(=O)(=O)c2ccc([N+](=O)[O-])cc2)CC(C)(C)C1,4.39%

row,Compound,inhibition
1,CC1(C)OC(=O)C(=NNc2ccccc2[N+](=O)[O-])C(=O)O1,3.07%
2,CC(=O)COc1cc(C)cc2oc(=O)c(C)c(C)c12,11.6%
3,CCc1ccc2c(c1)C1(NN=C(c3cccc4ccccc34)S1)C(=O)N2 (centres undefined),11.6%
4,CCc1ccc2c(c1)C1(NN=C(c3ccc(C)cc3)S1)C(=O)N2 (centres undefined),22.9%
5,CCOc1ccccc1Nc1cc(C)nc2ccc(C)cc12,6.09%
6,Cc1ccc(N2CC(NS(=O)(=O)c3cc(F)ccc3F)CC2=O)cc1C (centres undefined),9.69%
7,Cc1nc(CNS(=O)(=O)c2ccc(Oc3ccccc3)cc2)cs1,-11.2%
8,Cc1cc(C)c(S(=O)(=O)NCc2ccc3c(c2)cc(C)n3C)c(C)c1,21.8%
9,Cc1cc2cc(CNS(=O)(=O)c3ccccc3)ccc2n1C,17%
10,O=S(=O)(NCc1ccccc1)c1ccc2ccccc2c1,-9.3%
11,CCS(=O)(=O)NCc1ccc2c(c1)cc(C)n2C,10.3%
12,CC(=O)Nc1ccc(S(=O)(=O)NCc2ccc3c(c2)cc(C)n3C)cc1,19.1%
13,CCCS(=O)(=O)NCc1ccc2c(c1)cc(C)n2C,7.25%
14,Cc1ccc(S(=O)(=O)NCc2csc(C)n2)cc1,-0.87%
15,COc1ccccc1C(=O)NCC(=O)OCC(=O)c1ccc2c(c1)-c1ccccc1C2,2.5%
16,CSc1ccccc1OCc1cc(C(=O)N2CCN(c3ncccn3)CC2)no1,-3.62%
17,O=C(c1ccccc1F)N1CCCc2ccccc21,-3.09%
18,CCOC(=O)CN(C(=O)CNC(=O)c1cccs1)C(C(=O)NC1CCCC1)c1ccncc1 (centres undefined),-5%
19,CCC(C(=O)N/N=C/c1cccnc1)c1ccccc1 (centres undefined),-5.44%
20,Cc1cc(C(=O)NC2CCCN(Cc3ccccc3F)C2)n[nH]1 (centres undefined),-3.85%
21,C=CCNC(=S)Nc1ccccc1-c1nnc2n1CCCCC2,9.65%
22,COC(=O)c1cc(C(=O)OCC(=O)NC2CCCCCCC2)cc([N+](=O)[O-])c1,-0.07%
